This is an account of results in PubChem BioAssay.

In assay [1] the test system is Plasmodium falciparum Sir2 (PF13_0152, Sir2A). The assay is described as follows: Plasmodium falciparum Sir2A binding compounds – biochemical, small-molecule microarray, 635 nm fluorescence, primary screen (AID 1098).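 Further: score merges spot fluorescence intensity with its signal-to-noise ratio.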 The settings on record: fluorescence 635 nm, higher = more signal.
The nature of assay [2]: probe aDKK1 binding to arrayed compounds – biochemical, biotinylated probe, 635/667 nm fluorescence, primary screen (AID 1099).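 Further: score merges 667nm spot fluorescence with signal to noise across triplicate slides.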 Particulars: small-molecule microarray, higher = more signal.
Assay [3] can be described thus: probe aCHRDL2 binding to arrayed compounds – biochemical, biotinylated probe, 635/667 nm fluorescence, primary screen (AID 1100). The settings on record: small-molecule microarray, higher = more signal.
The nature of assay [4]: change in splice reporter luminescence, either direction, cell-based, HEK293, spliceosome inhibition project, primary screen (AID 1101).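 Further: HEK293 cells carrying a splicing-competent luciferase reporter gene; test concentration not given here.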 The settings on record: HEK293 splicing luciferase reporter, 24 h, higher = more signal, called active from +8 up or from −8 down. (In general: A reporter such as luciferase makes a cellular process visible.)
In assay [5] the target is Fibroblast growth factor 10 (Homo sapiens) (UniProt O15520). The assay is described as follows: compounds binding fibroblast growth factor 10 – biochemical, small-molecule microarray, 635 nm fluorescence, primary screen (AID 1102). The settings on record: FGF10 binding, fluorescence 635 nm, higher = more signal.
Sequence of Fibroblast growth factor 10 (Homo sapiens) (O15520 whole entry, looked up): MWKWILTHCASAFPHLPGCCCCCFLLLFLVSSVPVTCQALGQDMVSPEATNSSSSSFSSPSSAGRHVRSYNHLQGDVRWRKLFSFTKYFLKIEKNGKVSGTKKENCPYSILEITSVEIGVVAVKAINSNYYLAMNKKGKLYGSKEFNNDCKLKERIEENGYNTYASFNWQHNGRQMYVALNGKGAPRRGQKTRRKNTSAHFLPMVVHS
In assay [6] the test system is glycogen synthase kinase-3 (GSK3A per assay name; protocol says GSK3B). In words: compounds binding glycogen synthase kinase-3 – biochemical, small-molecule microarray, 635 nm fluorescence, GSK3A, primary screen (AID 1103). Further: the record names both GSK3A and GSK3B. The settings on record: fluorescence 635 nm, higher = more signal.
Assay [7] has as its target Epidermal growth factor receptor (Homo sapiens) (UniProt P00533). In words: compounds binding epidermal growth factor receptor – biochemical, small-molecule microarray, 635 nm fluorescence, primary screen (AID 1104).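 Further: score merges 667 nm emission intensity with spot signal to noise over triplicate slides.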 The settings on record: EGFR binding, higher = more signal.
Assay [8] concerns the target Follistatin-related protein 3 (Homo sapiens) (UniProt O95633). In words: compounds binding follistatin-related protein 3 – biochemical, small-molecule microarray, 635 nm fluorescence, primary screen (AID 1105).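 Further: score merges emission near 667 nm and signal to noise per printed spot across three slides.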 The settings on record: FSTL3 binding, higher = more signal.
The target of assay [9] is Dickkopf-related protein 1 (Homo sapiens) (UniProt O94907). The assay is described as follows: small molecules binding DKK1 protein – biochemical, small-molecule microarray, 635 nm fluorescence scan, primary screen (AID 1106).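 Further: score merges emission near 667 nm with signal to noise over three replicate slides.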 Particulars: higher = more signal.
Sequence of Dickkopf-related protein 1 (Homo sapiens) (O94907 whole entry, looked up): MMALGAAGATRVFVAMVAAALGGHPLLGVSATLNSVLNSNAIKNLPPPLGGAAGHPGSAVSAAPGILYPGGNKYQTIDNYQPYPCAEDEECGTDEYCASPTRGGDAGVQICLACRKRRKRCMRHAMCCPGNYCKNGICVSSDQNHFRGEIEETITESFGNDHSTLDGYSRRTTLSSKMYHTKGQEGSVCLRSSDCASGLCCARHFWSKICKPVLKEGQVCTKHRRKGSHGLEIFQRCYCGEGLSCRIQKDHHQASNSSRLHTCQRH
For assay [10], the system named is Inhibin beta A chain (activin A). In words: small molecules binding activin A – biochemical, small-molecule microarray, 635 nm fluorescence scan, primary screen (AID 1107).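 Further: mouse activin A protein probed at 4.33 µg/mL on printed slides; score merges bound-protein fluorescence near 667 nm with spot signal-to-noise.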 Particulars: INHBA, higher = more signal.
Assay [11] has as its system Human papillomavirus type 1a protein E7 (residues 44-93). In words: small molecules binding HPV E7 44-93 – biochemical, small-molecule microarray, residues 44-93, 635 nm fluorescence, primary screen (AID 1108).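 Further: E7 fragment applied at 1 µg/mL in TBST for 1 h at 4 C; score combines spot fluorescence with its signal to noise ratio.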 Particulars: fluorescence 635 nm, higher = more signal.
Assay [12] is described as follows: hepatitis C replication reporter changes, two-sided – Huh7 cells, luciferase reporter, HCV replication inhibitor project, primary screen (AID 1109).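 Further: huh7 hepatoma cells harbouring a luciferase neomycin HCV replicon reporter; luciferase luminescence as measure of HCV replicon replication; test concentration not given here.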 Particulars: Huh7 HCV replicon luciferase reporter, 48 h; higher = more signal.
Assay [13] concerns the target Left-right determination factor 2 (Homo sapiens) (UniProt O00292). The assay is described as follows: small molecules binding LEFTY2 protein – biochemical, small-molecule microarray, 635 nm fluorescence scan, primary screen (AID 1110). Particulars: higher = more signal.
Assay [14] concerns the target Calmodulin-1 (Homo sapiens) (UniProt P0DP23). In words: small molecules binding calmodulin-1 with EGTA – biochemical, small-molecule microarray, Cy5-labelled CALM1, profiling panel (AID 1111).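 Further: labelled calmodulin applied in Tris saline Tween buffer holding calcium plus EGTA and DTT.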 The settings on record: Cy5-CALM1 binding fluorescence, higher = more signal.
Assay [15] shares this target. In words: small molecules binding Ca-loaded calmodulin-1 – biochemical, small-molecule microarray, Cy5-labelled CALM1, plus calcium, artefact control for SMM control-protein annotation, profiling panel (AID 1112).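 Further: score merges spot fluorescence with signal to noise from triplicate slides.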 The settings on record: Cy5-CALM1 binding fluorescence, higher = more signal.
Assay [16] is described as follows: probe aWnt5a binding to arrayed compounds – biochemical, biotinylated probe, 635/667 nm fluorescence, primary screen (AID 1113).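 Further: score merges 667 nm fluorescence intensity with signal-to-noise per printed feature.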 Particulars: small-molecule microarray, higher = more signal.
A short description of assay [17]: probe aShh binding to arrayed compounds – biochemical, biotinylated probe, 635/667 nm fluorescence, primary screen (AID 1114).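 Further: probe is biotin-labelled aShh protein from a stem cell growth factor screen; measures binding of labelled protein to compounds printed on the slide; score merges feature fluorescence at 667 nm with signal-to-noise.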 The settings on record: small-molecule microarray, higher = more signal.
A short description of assay [18]: probe aNog binding to arrayed compounds – biochemical, biotinylated probe, 635/667 nm fluorescence, primary screen (AID 1115).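 Further: probe is biotinylated aNog protein used at 0.15 µg/mL for 1 h at 4 C; z-score combines 667 nm fluorescence of each spot with its signal to noise.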 Particulars: small-molecule microarray, higher = more signal.
Assay [19] addresses Torsin-1A-interacting protein 1 (Homo sapiens) (UniProt Q5JTV8). In words: compound microarray binding of lysate hLAP1 – cell lysate, small-molecule microarray, COS7 lysate, 635/667 nm fluorescence, primary screen (AID 1116). The settings on record: 635 nm fluorescence, higher = more signal.
In assay [20] the target is Alpha-bungarotoxin (Bungarus multicinctus) (UniProt P60615). The assay is described as follows: compounds binding labelled alpha-BTX control protein – biochemical, small-molecule microarray, Alexa647 label, 635/667 nm fluorescence, artefact control for SMM control protein annotation, profiling panel (AID 1117). Particulars: alpha-BTX-A647 binding fluorescence, higher = more signal.
Sequence of Alpha-bungarotoxin (Bungarus multicinctus) (P60615 whole entry, looked up): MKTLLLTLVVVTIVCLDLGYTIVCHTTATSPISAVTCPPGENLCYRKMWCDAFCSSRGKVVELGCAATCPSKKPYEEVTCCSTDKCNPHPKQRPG

Active and inactive are the calls of the source.

Sequence of Epidermal growth factor receptor (Homo sapiens) (P00533 whole entry, looked up): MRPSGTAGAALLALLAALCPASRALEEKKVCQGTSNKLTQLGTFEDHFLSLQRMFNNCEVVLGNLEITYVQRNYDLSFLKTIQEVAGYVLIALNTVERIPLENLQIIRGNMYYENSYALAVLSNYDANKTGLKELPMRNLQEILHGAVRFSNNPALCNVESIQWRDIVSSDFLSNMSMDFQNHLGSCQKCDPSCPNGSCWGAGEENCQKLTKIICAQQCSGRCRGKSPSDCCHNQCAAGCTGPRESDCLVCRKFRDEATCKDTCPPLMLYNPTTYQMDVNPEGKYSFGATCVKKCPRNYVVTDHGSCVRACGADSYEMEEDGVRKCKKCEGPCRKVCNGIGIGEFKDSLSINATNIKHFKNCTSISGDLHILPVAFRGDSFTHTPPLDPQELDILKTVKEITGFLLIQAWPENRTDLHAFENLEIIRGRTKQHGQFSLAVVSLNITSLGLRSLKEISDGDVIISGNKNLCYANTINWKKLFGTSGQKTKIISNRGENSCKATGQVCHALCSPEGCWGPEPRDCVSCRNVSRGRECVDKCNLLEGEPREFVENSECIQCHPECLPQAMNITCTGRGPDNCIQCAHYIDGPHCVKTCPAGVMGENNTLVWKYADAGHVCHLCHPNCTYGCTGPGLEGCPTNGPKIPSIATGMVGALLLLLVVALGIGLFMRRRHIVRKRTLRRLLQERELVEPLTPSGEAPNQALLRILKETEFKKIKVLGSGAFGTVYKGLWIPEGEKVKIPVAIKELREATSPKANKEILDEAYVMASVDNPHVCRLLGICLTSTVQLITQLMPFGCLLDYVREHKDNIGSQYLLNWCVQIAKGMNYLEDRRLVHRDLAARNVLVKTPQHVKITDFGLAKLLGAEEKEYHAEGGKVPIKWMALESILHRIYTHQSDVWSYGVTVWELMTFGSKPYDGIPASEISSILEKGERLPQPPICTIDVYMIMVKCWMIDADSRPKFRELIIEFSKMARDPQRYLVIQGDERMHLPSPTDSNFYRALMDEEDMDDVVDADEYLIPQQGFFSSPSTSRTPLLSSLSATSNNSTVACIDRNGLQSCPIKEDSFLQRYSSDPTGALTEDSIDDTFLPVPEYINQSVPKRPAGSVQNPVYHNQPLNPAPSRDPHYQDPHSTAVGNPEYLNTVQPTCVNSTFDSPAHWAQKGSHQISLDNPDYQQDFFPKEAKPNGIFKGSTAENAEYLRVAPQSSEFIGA
Sequence of Left-right determination factor 2 (Homo sapiens) (O00292 whole entry, looked up): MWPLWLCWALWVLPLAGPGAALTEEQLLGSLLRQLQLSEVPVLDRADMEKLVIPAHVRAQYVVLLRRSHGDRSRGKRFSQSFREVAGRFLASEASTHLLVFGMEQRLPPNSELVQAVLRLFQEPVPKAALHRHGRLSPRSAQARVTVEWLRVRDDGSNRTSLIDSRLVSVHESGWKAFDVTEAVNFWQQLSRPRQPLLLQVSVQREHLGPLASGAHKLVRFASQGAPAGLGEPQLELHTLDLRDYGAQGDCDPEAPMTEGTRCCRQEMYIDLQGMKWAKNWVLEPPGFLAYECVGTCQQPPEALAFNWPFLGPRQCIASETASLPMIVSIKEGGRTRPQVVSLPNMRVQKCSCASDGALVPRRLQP
Sequence of Follistatin-related protein 3 (Homo sapiens) (O95633 whole entry, looked up): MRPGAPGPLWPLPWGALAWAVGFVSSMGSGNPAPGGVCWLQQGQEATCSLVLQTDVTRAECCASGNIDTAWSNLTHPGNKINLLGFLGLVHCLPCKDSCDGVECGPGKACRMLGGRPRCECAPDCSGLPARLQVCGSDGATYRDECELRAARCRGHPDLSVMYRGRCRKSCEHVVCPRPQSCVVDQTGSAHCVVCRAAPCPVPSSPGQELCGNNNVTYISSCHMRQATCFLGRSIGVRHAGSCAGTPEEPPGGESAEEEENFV
Sequence of Torsin-1A-interacting protein 1 (Homo sapiens) (Q5JTV8 whole entry, looked up): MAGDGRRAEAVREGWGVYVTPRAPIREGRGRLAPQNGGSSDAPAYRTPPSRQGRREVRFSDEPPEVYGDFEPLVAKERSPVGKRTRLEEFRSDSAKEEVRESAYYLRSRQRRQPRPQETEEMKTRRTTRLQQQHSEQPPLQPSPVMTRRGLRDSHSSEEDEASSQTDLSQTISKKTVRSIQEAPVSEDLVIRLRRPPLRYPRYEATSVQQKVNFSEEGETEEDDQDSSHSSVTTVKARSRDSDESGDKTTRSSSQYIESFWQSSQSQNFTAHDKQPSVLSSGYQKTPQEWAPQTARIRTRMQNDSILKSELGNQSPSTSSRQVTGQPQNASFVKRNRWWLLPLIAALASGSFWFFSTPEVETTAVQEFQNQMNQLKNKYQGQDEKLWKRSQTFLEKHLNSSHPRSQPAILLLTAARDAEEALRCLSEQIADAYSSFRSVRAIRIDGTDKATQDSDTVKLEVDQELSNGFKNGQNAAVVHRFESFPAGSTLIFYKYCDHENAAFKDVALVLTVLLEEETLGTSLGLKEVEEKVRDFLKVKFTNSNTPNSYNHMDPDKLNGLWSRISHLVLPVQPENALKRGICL

Take `CCCCCC1=C2CNC(Cc3ccccc3)(C(=O)OC)C=C2C(C)C1=O` (stereo not given): the composite z-score in assay [1] was 0.0442; in [2], 0.926; in assay [3] it was 1.37; in [5], -0.0286; in [6] it was -1.16; in [7] it was -0.779. Moreover, the composite z-score in assay [8] was -0.733; in assay [9] it was -1.84; in assay [10], 1.47; in assay [11], 0.719; in assay [13], -1.75; in [14], 1.54. In addition, the composite z-score in [15] was 1.46; in assay [16], -0.0643; in [17] it was 0.45; in assay [18], 1.7; in assay [19], 1.64; in assay [20], 0.175. The figures for the z-score in [4] and in [12] were 73.6 (active) and -1.85, respectively.

In the case of `O=C1O[C@H](Cc2ccccc2)[C@@H]2[C@H]3C=CCCC=C3CN2[C@H]1Cc1ccc(O)cc1`, the composite z-score in assay [1] is 0.968; in [2], -0.271; in assay [3], -0.0179; in assay [5], -0.36; in assay [6], -1.16; in assay [7], -0.317. Moreover, the composite z-score was -0.17 in assay [8]; -0.0128 in assay [9]; 0.991 in assay [10]; -1.94 in [11]; -0.543 in assay [13]; -0.342 in [14]. Besides, the composite z-score in [15] was -0.593; in assay [16], -0.0991; in [17], 0.207; in [18], 0.0222; in assay [19], -0.0081; in assay [20], -0.224. Also, the z-score in assay [4] is 0.192 (inactive); in assay [12], -1.7.

Turning to `COCCOC(=O)N1C(=O)[C@@]2(c3cc(C#CCNC(N)=O)ccc31)[C@H](C(=O)Nc1nc3ccccc3s1)[C@H]1C(=O)O[C@H](c3ccccc3)[C@H](c3ccccc3)N1[C@@H]2c1ccccc1OCCO`, the composite z-score was 0.678 in assay [1]; 0.376 in [2]; 0.812 in assay [3]; 1.38 in [5]; 0.392 in assay [6]; 0.597 in assay [7]. The composite z-score in [8] came to 1.05; in assay [9] it was 0.397; in assay [10], 1.22; in assay [11], 0.629; in [13], 0.685; in assay [14], 0.567. In addition, the composite z-score in [15] is 0.132; in [16], -0.0405; in assay [17], 0.142; in assay [18] it was 0.355; in [19], 1.05; in assay [20], 0.771. Further, the z-score was -0.549 (inactive) in [4] and -1.22 in assay [12].

In the case of `CCN(CC)c1ccc(N2CC=CC34O[C@@H]5C=CCCOC(=O)C5[C@H]3C(=O)N(C(C)CO)[C@@H]4C2=O)cc1` (stereo not given in full), the composite z-score was 1.85 in [1]; -0.24 in [2]; 0.477 in assay [3]; 0.0925 in assay [5]; 0.519 in assay [6]; -0.79 in assay [7]. The composite z-score in assay [8] is -0.157; in [9] it was -0.0888; in [10], 1.42; in assay [11], 0.274; in assay [13], -0.331; in assay [14] it was -0.521. Moreover, the composite z-score is -1.08 in assay [15]; -0.0758 in [16]; 0.194 in assay [17]; 0.156 in assay [18]; 0.391 in assay [19]; -0.973 in [20]. Further, the z-score is -0.0428 (inactive) in assay [4] and -1.19 in [12].

As to `CO[C@H]1O[C@H](CO)[C@@H](OC(=O)Nc2ccc3c(c2)OCO3)[C@H](OC(=O)Nc2ccccc2-c2ccccc2)[C@H]1OC(=O)Nc1ccccc1-c1ccccc1`, the composite z-score was 0.977 in assay [1]; 0.446 in assay [2]; 0.591 in assay [3]; 1.03 in assay [5]; 1.31 in assay [6]; -0.294 in assay [7]. Also, the composite z-score was 0.398 in assay [8]; -0.0521 in [9]; 0.411 in assay [10]; 1.08 in assay [11]; -0.0829 in assay [13]; 1.54 in assay [14]. Besides, the composite z-score in assay [15] was -0.243; in assay [16] it was 0.288; in [17] it was -0.273; in assay [18], 0.747; in [19] it was 2.06; in assay [20], 0.557. For the same compound, the z-score in assay [4] is 0.617 (inactive); in [12], -3.79.

Take `Cc1ccc(S[C@]2(C(=O)NC3CC3)CC(=O)N(C(C)C)[C@@H]2c2ccc(CO)cc2I)cc1`: the composite z-score in assay [1] was 1.37; in assay [2], -0.299; in [3] it was 0.812; in assay [5], 0.377; in [6], -0.122; in assay [7], -0.638. Besides, the composite z-score is 0.101 in [8]; -1.37 in assay [9]; 0.318 in assay [10]; 1.17 in assay [11]; -0.792 in assay [13]; -0.462 in [14]. The composite z-score was -0.0946 in assay [15]; 0.191 in assay [16]; -0.372 in assay [17]; -0.519 in [18]; 1.74 in assay [19]; -0.0074 in assay [20]. The z-score in [4] is -1.89 (inactive); in [12] it was -2.21.
